Compound activity: PubChem BioAssay, The Scripps Research Institute Molecular Screening Center
SRC3 inh – human NCOA3 inhibition; Q9Y6Q9; HEK293 GAL4-SRC3 luciferase reporter, luminescence; hit rate 0.17% among 360,000; inhibition, % at 3.6 µM;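 active means inhibition above a per-campaign cutoff, the mean of all compounds plus 3 SD, cut at about 60% in these data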;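 further: higher means less SRC3-driven luciferase light from the GAL4 reporter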
NR5A2 inv ag – inverse agonists of human LRH-1 (NR5A2) | hit rate 0.13% among 360,000 | inhibition, % at 3.6 µM | HEK293T StAR-luciferase reporter, LRH-1 transfected, 24 h | O00482;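 active means inhibition above the mean inhibition of all tested compounds plus 3 SD, cut at about 73% in these data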
GalR3 antagonist – antagonists of human GalR3; HEK293 GalR3-CNG cAMP membrane potential fluorescence; galR3 body fused to GalR1 C-terminus; AID 651719; O60755; inhibition, % at 3 µM; hit rate 0.44% among 360,000;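 active means inhibition above the screen-wide average plus 3 SD, cut at about 13% in these data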;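 further: forskolin and galanin both at EC90 stimulate the cells; cAMP rise reported by CNG channel membrane potential dye signal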
SRC1 inh – inhibitors of human steroid receptor coactivator 1 (SRC1). Q15788. HEK293 GAL4-SRC1 luciferase reporter, luminescence. inhibition, % at 3.6 µM. hit rate 0.12% among 360,000. AID 588354;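 active means inhibition above the campaign mean plus 3 SD, with each screening campaign given its own cutoff, cut at about 60% in these data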
NR2F2 inh – inhibitors of human COUP-TFII (NR2F2). P24468. HEK293T NGFI-A luciferase reporter, luminescence. inhibition, % at 8.6 µM. hit rate 0.7% among 370,000. AID 686940;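 active means inhibition above a per-plate cutoff, mean inhibition of test wells between control levels plus 3 SD, cut at about 38% in these data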;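 further: cells cotransfected with COUP-TFII expression vector driving the NGFI-A reporter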
NCOA2 inhibitor – inhibits human steroid receptor coactivator 2 | hit rate 0.17% among 370,000 | inhibition, % at 9 µM | Q15596 | HEK293 GAL4-SRC2 luciferase reporter, luminescence;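 active means inhibition above the mean inhibition of all tested compounds plus 3 SD, set per campaign, cut at about 52% in these data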
Target sequence (Q15596 whole entry, looked up, the tested form may be a part): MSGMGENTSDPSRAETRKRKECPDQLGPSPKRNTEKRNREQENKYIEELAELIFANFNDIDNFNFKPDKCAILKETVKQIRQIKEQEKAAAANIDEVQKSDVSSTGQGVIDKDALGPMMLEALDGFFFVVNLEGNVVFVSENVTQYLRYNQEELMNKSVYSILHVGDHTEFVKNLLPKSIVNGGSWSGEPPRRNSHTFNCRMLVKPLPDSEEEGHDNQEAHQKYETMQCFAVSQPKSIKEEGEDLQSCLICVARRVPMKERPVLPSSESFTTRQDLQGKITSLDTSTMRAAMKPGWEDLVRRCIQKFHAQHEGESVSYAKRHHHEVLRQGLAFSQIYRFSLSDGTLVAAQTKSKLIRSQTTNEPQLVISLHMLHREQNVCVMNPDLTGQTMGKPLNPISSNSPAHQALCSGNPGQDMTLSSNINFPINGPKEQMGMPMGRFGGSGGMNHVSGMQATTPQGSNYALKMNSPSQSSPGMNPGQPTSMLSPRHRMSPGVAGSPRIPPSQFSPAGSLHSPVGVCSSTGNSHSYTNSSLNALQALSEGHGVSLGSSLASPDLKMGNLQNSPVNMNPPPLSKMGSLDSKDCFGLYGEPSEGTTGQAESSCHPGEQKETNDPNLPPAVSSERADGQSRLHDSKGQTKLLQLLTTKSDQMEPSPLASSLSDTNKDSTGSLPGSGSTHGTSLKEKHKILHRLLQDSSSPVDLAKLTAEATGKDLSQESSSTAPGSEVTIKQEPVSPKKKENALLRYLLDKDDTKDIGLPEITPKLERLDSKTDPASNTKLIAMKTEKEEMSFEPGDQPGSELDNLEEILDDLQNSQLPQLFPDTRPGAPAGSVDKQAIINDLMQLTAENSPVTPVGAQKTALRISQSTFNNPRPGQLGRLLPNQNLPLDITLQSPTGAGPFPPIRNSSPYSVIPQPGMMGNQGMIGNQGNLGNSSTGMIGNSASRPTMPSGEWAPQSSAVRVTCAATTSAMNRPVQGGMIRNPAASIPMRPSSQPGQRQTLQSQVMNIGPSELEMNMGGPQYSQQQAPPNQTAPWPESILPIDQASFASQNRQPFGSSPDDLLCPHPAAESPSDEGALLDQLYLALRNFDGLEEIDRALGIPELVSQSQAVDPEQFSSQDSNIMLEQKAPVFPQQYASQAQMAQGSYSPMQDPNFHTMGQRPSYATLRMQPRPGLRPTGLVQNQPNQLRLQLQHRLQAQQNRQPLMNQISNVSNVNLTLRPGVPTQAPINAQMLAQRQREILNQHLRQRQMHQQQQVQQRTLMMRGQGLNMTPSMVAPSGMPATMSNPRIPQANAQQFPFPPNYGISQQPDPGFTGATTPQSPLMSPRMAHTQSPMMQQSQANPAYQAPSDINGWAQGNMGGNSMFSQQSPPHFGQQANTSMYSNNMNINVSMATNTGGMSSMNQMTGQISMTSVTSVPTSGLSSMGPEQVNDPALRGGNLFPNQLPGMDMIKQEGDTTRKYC
VP16 Luc counter – VP16 inhibition counter-screen for COUP-TFII. shares compounds with NR2F2 inh. HEK293 Gal4-VP16 luciferase reporter, luminescence. inhibition, % at 8.5 µM. hit rate 25% among 2,500. AID 687007; in the data active means inhibition above about 13%
NR2F2 inh conf – confirmation of human COUP-TFII (NR2F2) inhibitors | inhibition, % at 8.5 µM | shares compounds with NR2F2 inh | HEK293 NGFI-A luciferase reporter, luminescence | hit rate 45% among 2,500;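 active means mean inhibition over three repeats above a set limit taken from the earlier primary screen, cut at about 38% in these data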
Of the large screens only hits and unclear results are named; the others gave an inactive call (follow-up assays come after a bar, where shown). An excerpt weighted towards active compounds, which were near 1.1% of everything screened.

C[C@H](O)[C@@H]1C(=O)N2CCc3c([nH]c4cccc(-c5ccccc5)c34)[C@@H]2C[C@@H]1N(C)C(=O)c1ccco1	none (no result: SRC3 inh, NR5A2 inv ag, SRC1 inh)
Fc1ccc2[nH]c3c(NCc4ccccc4)ncnc3c2c1	NR2F2 inh 55 | VP16 Luc counter inactive | NR2F2 inh conf 38
Cn1c2ccccc2c(=O)c2ccc(C#CC3(N)CCCCC3)cc21	none
COCC(=O)OC1CCn2c1nc1c2C(=O)C(C)=C(NC(C)=O)C1=O (stereo unspecified)	SRC3 inh 88, NR5A2 inv ag 96, SRC1 inh 90, NR2F2 inh 72, NCOA2 inhibitor 73 | VP16 Luc counter 50 | NR2F2 inh conf 74
Cc1ccc(NCC(=O)Nc2cccc(F)c2)cc1S(=O)(=O)N1CCCCCC1	NR2F2 inh 46 | VP16 Luc counter inactive | NR2F2 inh conf inactive
O=C(N[C@H](C(=O)N1CCC[C@H]1C(=O)NCc1ccccc1)c1ccccc1)C1CCCC1	none (no result: SRC3 inh, NR5A2 inv ag, SRC1 inh)
O=C1C(=O)c2cccnc2-c2ncccc21	SRC3 inh 91.1, NR5A2 inv ag 104.0, SRC1 inh 89.0, NR2F2 inh 103.2, NCOA2 inhibitor 94.0 | VP16 Luc counter 96.8 | NR2F2 inh conf 111.7
COc1ccc(Cn2ccc3ccc(-c4ccc5ccn(C(=O)c6ccccc6)c5c4)cc32)cc1	none (no result: SRC3 inh, NR5A2 inv ag, GalR3 antagonist, SRC1 inh)
O=C(C(=O)N1CCC(CNS(=O)(=O)c2ccc(F)cc2)CC1)c1cc2ccccc2o1	none (no result: SRC3 inh, NR5A2 inv ag, SRC1 inh)
c1ccc(-c2csc3ncnc(NCC4COc5ccccc5O4)c23)cc1 (stereo unspecified)	GalR3 antagonist 88, NR2F2 inh 65 | VP16 Luc counter 16 | NR2F2 inh conf 82
CCOC(=O)C1CCN(C(=O)C(C)N(c2ccc(Oc3ccccc3)cc2)S(C)(=O)=O)CC1 (stereo unspecified)	NR2F2 inh 45 | VP16 Luc counter inactive | NR2F2 inh conf inactive
Fc1ccc(CC2CCN(c3ncnc4sccc34)CC2)cc1	NR2F2 inh 74 (no result: SRC3 inh, NR5A2 inv ag, GalR3 antagonist, SRC1 inh, NCOA2 inhibitor) | VP16 Luc counter inactive | NR2F2 inh conf 54
C1CCCCCC2(CCCCC1)OCC(CN1CCOCC1)O2 (stereo unspecified)	none
Cc1[nH]nc2ncc(C(=O)c3ccccc3O)cc12	NR2F2 inh 38 | VP16 Luc counter 15 | NR2F2 inh conf inactive
CCCCCOc1ccc(/C(C)=N/NC2=NCCN2)cc1	none
O=Cc1c[nH]c2cccc(OCc3ccccc3)c12	none
CC(=O)OC1CCC2(C)C(CCC3C4CC=C(C(C)=O)C4(C)OC(=O)CC32)C1 (stereo unspecified)	NR2F2 inh 57, NCOA2 inhibitor 59 | VP16 Luc counter 37 | NR2F2 inh conf 44
CC(C)(C)c1ccc(-c2nnc(SCC(=O)Nc3ccc(S(=O)(=O)Nc4nccs4)cc3)n2-c2ccc(Cl)cc2)cc1	none (no result: SRC3 inh, NR5A2 inv ag, GalR3 antagonist, SRC1 inh)
CCOC(=O)c1c(C)n(C)c2ccc(O)c(CN3CCN(C)CC3)c12	none
CCOC(=O)c1sc(N2C(=O)C(O)=C(C(=O)c3ccc(C)o3)C2c2cccc([N+](=O)[O-])c2)nc1C (stereo unspecified)	none
O=C(Nc1ccc(F)cc1)OCCN1C(=O)CCC12CCC(c1ccccc1)CC2 (stereo unspecified)	none (no result: SRC3 inh, NR5A2 inv ag, GalR3 antagonist, SRC1 inh)
COc1ccc(S(=O)(=O)N2CCC(c3nc4ccccc4o3)CC2)c(OC)c1	none (no result: SRC3 inh, NR5A2 inv ag, GalR3 antagonist, SRC1 inh)
CCCN(CCC)c1nc(-c2ccccn2)nc2ccccc12	SRC3 inh 64.1, NR2F2 inh 57.4 | VP16 Luc counter inactive | NR2F2 inh conf inactive
COc1ccc(Cl)cc1Nc1nc(-c2sc(NC(=O)C(C)(C)C)nc2C)cs1	SRC1 inh 72.4, NR2F2 inh 40.7 | VP16 Luc counter inactive | NR2F2 inh conf 41.6
Cc1nn(C)c2ncc(C(=O)c3ccccc3O)cc12	none
Cc1cccc(NC(=O)c2ccc(C3SCC(=O)N3CCc3ccccc3)cc2)c1 (stereo unspecified)	NR2F2 inh 45.4 | VP16 Luc counter inactive | NR2F2 inh conf inactive
O=C(NC1CCCC1)C(c1ccccc1)n1c(CSCCOc2ccccc2)nc2ccccc21 (stereo unspecified)	NR2F2 inh 59, NCOA2 inhibitor 77 (no result: SRC3 inh, SRC1 inh) | VP16 Luc counter 46 | NR2F2 inh conf 50
COc1ccc(NC(=O)c2cc([N+](=O)[O-])ccc2O)cc1	NR2F2 inh 68.9, NCOA2 inhibitor 76.3 | VP16 Luc counter 39.4 | NR2F2 inh conf 61.1
Cc1nc(-c2ccc(C(=O)Nc3cccc(F)c3)cc2)cs1	NR2F2 inh 56 | VP16 Luc counter inactive | NR2F2 inh conf inactive
O=C(Cn1cc(COc2ccc(Cl)c(Cl)c2)nn1)NS(=O)(=O)c1ccccc1C(F)(F)F	none
O=C(Nc1ccc(Cl)c(S(=O)(=O)N2CCCCC2)c1)c1cccnc1	none
Cc1cc(C(=O)CSc2nnc(-c3cccc(F)c3)n2N)c(C)n1Cc1ccc2c(c1)OCO2	NR2F2 inh 44 | VP16 Luc counter inactive | NR2F2 inh conf inactive
C=CCN1[C@H](CO)[C@H](c2ccc(Br)cc2)[C@@H]1C#N	none (no result: SRC3 inh, NR5A2 inv ag, GalR3 antagonist, SRC1 inh)
Cc1ccc(-n2[nH]c(=O)c(-c3ccccn3)c2C)cc1	NR2F2 inh 44 | VP16 Luc counter inactive | NR2F2 inh conf inactive
CC1(Cc2cccc(F)c2)C(=O)Nc2ccc(-c3cccnc3)cc21 (stereo unspecified)	NR2F2 inh 48 | VP16 Luc counter inactive | NR2F2 inh conf inactive
CN(C)c1ccc(CCc2ccc(N)cc2)cc1	NR2F2 inh 59 | VP16 Luc counter 40 | NR2F2 inh conf inactive
Cc1ccc(C(C)C)c(OCc2ccc(C(=O)N/N=C/c3ccc(O)c(O)c3)cc2)c1	NR2F2 inh 44 | VP16 Luc counter 19 | NR2F2 inh conf inactive
COc1ccc(N2CCN(C(=O)CCCCCn3c(=S)[nH]c4ccc(N5CCOCC5)cc4c3=O)CC2)cc1	NR2F2 inh 42.2 | VP16 Luc counter inactive | NR2F2 inh conf inactive
COC(=O)[C@]12C[C@H](CC(=O)NCCCN3CCCC3=O)C(=O)N(Cc3ccccc3)C1=C[C@H](COCc1ccccc1)O[C@@H]2C	none (no result: SRC3 inh, NR5A2 inv ag, GalR3 antagonist, SRC1 inh)
O=C1c2[nH]nc(-c3ccccc3)c2C(c2cccc(C(F)(F)F)c2)N1c1ccccc1 (stereo unspecified)	none (no result: SRC3 inh, NR5A2 inv ag, SRC1 inh)
CC(C)(C)c1ccc(Oc2ccc(NC(=O)c3ccccc3C(=O)O)cn2)cc1	NR2F2 inh 80, NCOA2 inhibitor 85 | VP16 Luc counter 47 | NR2F2 inh conf inactive
COc1ccccc1C1c2c(ncn(-c3ccccc3)c2=N)Oc2ccc3ccccc3c21 (stereo unspecified)	none (no result: SRC3 inh, NR5A2 inv ag, GalR3 antagonist, SRC1 inh, NCOA2 inhibitor)
C[C@H](O)[C@@H]1CN2CCc3ccc(-c4ccc5c(c4)OCO5)cc3[C@@H]2C[C@@H]1N(C)Cc1cc(Cl)cc(Cl)c1	none (no result: SRC3 inh, NR5A2 inv ag, SRC1 inh)
CCc1ccc(NC(=O)C2=CC(c3ccc(OC)c(OC)c3)=NS(=O)(=O)N2C)cc1	NR2F2 inh 38 (no result: GalR3 antagonist) | VP16 Luc counter inactive | NR2F2 inh conf inactive
Cc1cc(C)nc(OC(C(=O)O)C(OCCc2ccccc2)(c2ccc(F)cc2)c2ccc(F)cc2)n1 (stereo unspecified)	none
CCOc1ccc(CN2CCN(S(=O)(=O)c3ccc(NC(C)=O)cc3)CC2)cc1	NR2F2 inh 48 | VP16 Luc counter inactive | NR2F2 inh conf inactive
S=C(NCc1ccc(Cl)cc1)OC1CCC12CCC(c1ccccc1)CC2 (stereo unspecified)	none (no result: SRC3 inh, NR5A2 inv ag, GalR3 antagonist, SRC1 inh)
Cc1ccc(NC(=O)c2cc(C)n(-c3cccc(C)c3)c2C)cc1	NR2F2 inh 38 | VP16 Luc counter inactive | NR2F2 inh conf 38
O=C(NCCc1nc2ccccc2n1C/C=C/c1ccccc1)C1CCCCC1	none (no result: SRC3 inh, NR5A2 inv ag, GalR3 antagonist, SRC1 inh, NCOA2 inhibitor)
